# Test results reported in PubChem BioAssay AID720706 (Broad Institute, 2013).
# Values joined by “and” are separate entries in the source; they are usually repeats but may differ in a detail not shown here. Equal entries are not always repeated. About 5,500 (1.6%) of roughly 350,000 compounds were called active.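 Rule for the calls: active = significant combined selectivity score with lowered wild-type GFP, culture density cut under 30%, mutant RFP and density less affected; inactive = any of these conditions unmet.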 The full list was thinned out, with actives kept by preference.
# Test: reduced GFP signal of wild-type E. coli, primary screen, bacterial rRNA inhibitor project, GFP/RFP fluorescence, OD600, single point (AID 720706)
# Details: E. coli WT GFP vs humanized-ribosome RFP mutants, 24 h; GFP signal change (wild-type ribosome): stronger effect = lower value, DMSO median 0, no signal -100; OD600 change: measured here: OD600 growth, DMSO median 0, no signal -100; RFP signal change: measured here: RFP humanized mutant strains, DMSO median 0, no signal -100, concentration not given here
Structure (SMILES),GFP signal change (wild-type ribosome),OD600 change,RFP signal change
COc1cccc(S(=O)(=O)N2C[C@@H](O)COC[C@H]3O[C@@H](CC(=O)N4CCOCC4)CC[C@@H]32)c1,0.378% (inactive),-0.728%,-3.58%
O=C(Nc1cccc(F)c1)N1CC(=O)N2[C@H](CO)[C@H](c3ccc(C#CC4CC4)cc3)[C@@H]2C1,4.76% (inactive),3%,11.4%
N#CC1=C(N)Oc2cc(N)ccc2C1c1ccccc1 (centres undefined),5.33% (inactive),13.2%,8.27%
C=CCN(c1ccccc1C(=O)NCC(=O)OCC)S(=O)(=O)c1ccc(C)cc1,5.68% (inactive),-1.3%,1.08%
COc1ccc(CN(C)C[C@@H]2Oc3ccc(NS(=O)(=O)c4cn(C)cn4)cc3C(=O)N([C@@H](C)CO)C[C@@H]2C)cc1,2.98% (inactive),9.11%,-0.744%
CC(C)(C)NC(=O)NC(=O)CN1CCC(Cc2ccccc2)CC1,-31.9% (active),-22.7%,-1.62%
CNC[C@H]1OCCCC[C@H](C)Oc2ccc(NC(=O)Nc3ccc(C(F)(F)F)cc3)cc2C(=O)N([C@H](C)CO)C[C@@H]1C,-45.6% (inactive),-74.3%,-0.5%
CCCC#Cc1ccc([C@@H]2[C@@H](CO)N3C(=O)CN(C(=O)Nc4ccc(F)cc4)C[C@@H]23)cc1,-0.84% (inactive),-38.9%,19.5%
COc1ccc(NC(=O)Nc2cccc3c2O[C@@H](CN(C)S(=O)(=O)c2cn(C)cn2)[C@H](C)CN([C@@H](C)CO)C3=O)cc1,-1.33% (inactive),-1.5%,-0.415%
CC(C)(C)C1CCC(=NNC(=O)c2cc(-c3ccccc3)n[nH]2)CC1 (centres undefined),-8.44% (inactive),6.81%,-1.93%
C[C@H]1CCCCO[C@@H](CN(C)S(=O)(=O)c2ccc(Cl)cc2)[C@@H](C)CN([C@@H](C)CO)C(=O)c2cc(NS(=O)(=O)c3cn(C)cn3)ccc2O1,-1.49% (inactive),-13.7%,2.11%
C[C@@H]1CCCCO[C@H](CN(C)S(=O)(=O)c2cccs2)[C@H](C)CN([C@H](C)CO)C(=O)c2cc(NC(=O)c3ccccc3)ccc2O1,0.541% (inactive),-5.5%,4.83%
COc1cc(C(=O)NCC(=O)N2CC=C(c3ccccc3)CC2)cc(OC)c1OC,-28.4% (active),-22%,0.011%
CCC(=O)N1[C@@H](CO)[C@H](c2ccc(-c3cccc(F)c3)cc2)[C@@H]1CNC(C)=O,-3.61% (inactive),3.25%,2.12%
C[C@@H]1CN([C@H](C)CO)C(=O)c2c(c3ccccc3n2C)-c2ccccc2CO[C@@H]1CN(C)Cc1ccccc1C(F)(F)F,3.48% (inactive),-2.02%,-4.51%
Cc1c(C(=O)NCCN2CCOCC2)sc2nc(-c3ccc(F)cc3)cn12,-16.9% (active),-2.55%,3.25%
CCCNC(=O)N(C)C[C@@H]1Oc2ncc(-c3ccccc3F)cc2C(=O)N([C@@H](C)CO)C[C@H]1C,0.96% (inactive),11.5%,-3.35%
CCCOc1ccc(F)cc1-c1cc(C(=O)Nc2ccc(F)c(Cl)c2)[nH]n1,-11.9% (inactive),-20.4%,8.72%
CO[C@@H]1CN(C)C(=O)c2cc(NC(=O)C3CCCCC3)ccc2OC[C@@H](C)N(C(=O)Nc2ccc(C(F)(F)F)cc2)C[C@H]1C,-0.109% (inactive) and 1.77% (inactive),2.19% and -2.79%,2.17% and 2.36%
COc1ccc(C(=O)COC(=O)c2c(C)noc2C)cc1Cl,0.365% (inactive),-1.69%,4.01%
COC(=O)C[C@@H]1C[C@H]2c3cc(NC(=O)NC4CCCC4)ccc3O[C@H]2[C@H](CO)O1,-0.054% (inactive),-2.88%,1.29%

Structure (SMILES),GFP signal change (wild-type ribosome),OD600 change,RFP signal change
COc1cc(/C=N/NC(=S)Nc2cccnc2)cc(OC)c1O,1.59% (inactive),0.97%,-1.01%
C[C@H]1CN([C@@H](C)CO)C(=O)Cc2cc(NC(=O)Cc3ccccc3)ccc2O[C@H]1CN(C)S(=O)(=O)c1ccc(Cl)cc1,6.12% (inactive),0.505%,-2.09%
C/C=C/c1ccc(C2[C@H]3CNC[C@@H]2N3Cc2cccc(OC)c2)cc1 (some centres undefined),-0.328% (inactive) and 2.3% (inactive),8.38% and 9.5%,6.71% and 2.48%
CC(C)C#Cc1ccc([C@H]2[C@@H](CO)N3CCCCN(C(=O)Nc4ccccc4)C[C@H]23)cc1,-26% (inactive),-29.6%,1.8%
C[C@H](O)C#Cc1ccc2c(c1)O[C@H](CN(C)Cc1cccnc1)[C@@H](C)CN([C@H](C)CO)S2(=O)=O,-1.81% (inactive),5.84%,-2.32%
COc1ccc(CN(C)C[C@H]2Oc3ccc(NS(=O)(=O)c4ccc(Cl)cc4)cc3CC(=O)N([C@@H](C)CO)C[C@H]2C)cc1,-45.9% (active),-36.8%,-1.42%
C[C@@H]1CCCCO[C@@H](CN(C)C(=O)Cc2ccccc2)[C@H](C)CN([C@H](C)CO)C(=O)c2cc(NC(=O)Cc3ccccc3)ccc2O1,-4.58% (inactive),-13.8%,-0.346%
Cc1ccc(CSc2nsc(C)c2C#N)cc1,-24.5% (active),-7.04%,-1.18%
O=C(Nc1cccc(Cl)c1)N1C[C@@H]2[C@H](c3ccccc31)[C@H](CO)N2C(=O)C1CC1,-55.8% (inactive),-75.7%,-10.1%
O=C(N/N=C/c1cc(Br)c(O)c([N+](=O)[O-])c1)C(O)(c1ccccc1)c1ccccc1,-13.8% (inactive),-17.8%,-3.16%
COc1ccc(NC(=O)N(C)C[C@H]2OCCCC[C@H](C)Oc3ccc(NC(=O)NC4CCCCC4)cc3C(=O)N([C@@H](C)CO)C[C@@H]2C)cc1,1.21% (inactive),2.03%,2.63%
COc1ccc2c3c(n(C)c2c1)[C@@H](CO)N(C(=O)C1CC1)CC31CN(C(=O)C2CCOCC2)C1,-0.396% (inactive),5.66%,-5.33%
CS(=O)(=O)N(CC(=O)N/N=C/c1ccccn1)c1ccc(Oc2ccccc2)cc1,-25.9% (active),-12.1%,-0.663%
COCCNc1nc(-c2ccccc2)nc2c1oc1ccccc12,-38% (inactive),-50.5%,-2.59%
Cc1cc(C(=O)COc2ccccc2Cl)c(C)n1C1CC1,-19.2% (inactive),-34.3%,0.284%
COc1ccc(/C(C)=N/NC(=O)CCC(=O)Nc2ccc(Cl)cc2Cl)c(OC)c1,-6.41% (inactive),-4.28%,3.43%
C[C@H](CO)N1C[C@H](C)[C@H](CN(C)Cc2ccc(C(=O)Nc3ccccc3N)cc2)Oc2ccc(NC(=O)Nc3ccccc3)cc2CC1=O,-24.5% (inactive),-22.3%,1.58%
COCC(=O)N1CCCCN2[C@H](C1)[C@@H](c1ccc(-c3ccccc3)cc1)[C@@H]2CO,2.96% (inactive),-5.68%,0.005%
COc1ccc(N2CCN(C(=O)CCSCc3ccccc3F)CC2)cc1,-33% (active),-17.7%,-1.41%
CCOC(=O)CSC1=C(C#N)C(c2ccco2)C(C(=O)OCc2ccccc2)=C(C)N1 (centres undefined),-26.5% (active),-14.3%,-3.21%
Cc1ccc(S(=O)(=O)N(C)C[C@H]2Oc3c(NS(=O)(=O)c4cn(C)cn4)cccc3C(=O)N([C@@H](C)CO)C[C@H]2C)cc1,4.44% (inactive),5.92%,-0.801%

Structure (SMILES),GFP signal change (wild-type ribosome),OD600 change,RFP signal change
COc1ccc(S(=O)(=O)N2CCCCCC2)cc1C(=O)N(C)Cc1cccc(OC)c1OC,-11.5% (inactive),-16.8%,3.6%
Cc1ccc(S(=O)(=O)N(C)C[C@@H]2Oc3ccc(NS(=O)(=O)c4cccs4)cc3C(=O)N([C@@H](C)CO)C[C@H]2C)cc1,-5.79% (inactive),-10.9%,1.46%
CC(C)NC(=O)N1CCCCN2[C@@H](CO)[C@@H](c3ccc(C#C[C@@H](C)O)cc3)[C@@H]2C1,5.76% (inactive),13.1%,-1.96%
O=C(NNC(=O)c1ccc2ccccc2c1)c1ccc(Cl)cc1,2.13% (inactive),11.3%,-2.59%
CCCNC(=O)N(C)C[C@H]1Oc2ncc(-c3ccc(C(=O)N(C)C)cc3)cc2C(=O)N([C@@H](C)CO)C[C@@H]1C,6.11% (inactive),12.2%,-1.77%
O=S(=O)(Nc1ccc(OC(F)(F)F)cc1)c1cccc2nonc12,-39% (active),-15.7%,-10.9%
C[C@@H]1CCCCO[C@H](CN(C)C(=O)CCCN(C)C)[C@@H](C)CN([C@@H](C)CO)C(=O)c2cc(NC(=O)c3ccncc3)ccc2O1,3.33% (inactive),12.1%,-1.91%
O=C(NCc1nnnn1-c1ccc(Cl)cc1)c1ccc([N+](=O)[O-])o1,-23% (active),2.62%,-4.79%
C(=N\Nc1ccc2ccccc2n1)/c1ccc2c(c1)OCO2,-21.9% (active),16.6%,-0.634%
CCn1c(CNC(=O)c2cc(OC)c(OC)c(OC)c2)cc2cc(C)ccc21,15.4% (inactive),1.59%,-1.24%
O=C(Nc1ccccc1)N1CCCCN2[C@H](CO)[C@@H](c3ccc(-c4ccccc4F)cc3)[C@H]2C1,-59.5% (inactive),-71.8%,-17.2%
COc1cccc(NC(=O)N[C@H]2C=C[C@@H](CC(=O)Nc3ccc(-c4ccccc4)cc3)O[C@@H]2CO)c1,-12.2% (inactive),-10.6%,2.22%
CC(C)(C)OC(=O)N1CCC(C(=O)Nc2cccc(C(=O)NCCc3ccccc3)c2)CC1,2.29% (inactive),6.05%,0.0785%
O=C(NCc1nnnn1-c1ccc(Cl)cc1)c1ccc2c(c1)OCO2,5.87% (inactive),4.9%,-2.26%
COc1cccc(C(=O)c2cc3ccc(O)cc3oc2=O)c1,-30.5% (active),-15%,1.31%
Cc1ccc(NC(=S)NC(NC(=O)Cc2cccc3ccccc23)C(Cl)(Cl)Cl)cc1 (centres undefined),2.41% (inactive),7.34%,6.73%
O=C(Nc1ccc(F)cc1)N1CCCC(c2nc3c(nnn3Cc3ccccc3Cl)c(=O)[nH]2)C1 (centres undefined),5.54% (inactive),16.4%,5.16%
C[C@@H]1CN([C@H](C)CO)C(=O)c2cc(NC(=O)C3CCCCC3)ccc2O[C@@H](C)CCCCO[C@H]1CN(C)S(C)(=O)=O,-1.08% (inactive),0.309%,-2.76%
COc1cc(Cl)c(S(=O)(=O)N2CCN(Cc3ccc4c(c3)OCO4)CC2)cc1Cl,-5.43% (inactive),-7.87%,-2.97%
CCc1cc(C(=O)OC)c(NC(=O)CC2Sc3ccc(C(F)(F)F)cc3NC2=O)s1 (centres undefined),0.188% (inactive),4.88%,-2.55%
C[C@H](CO)N1C[C@H](C)[C@@H](CN(C)S(C)(=O)=O)Oc2ccc(NC(=O)Nc3ccc4c(c3)OCO4)cc2CC1=O,-0.075% (inactive),5.52%,1.12%
